Screening results (PubChem BioAssay)
PfHsp90 set2 – inhibits growth of yeast expressing Plasmodium falciparum Hsp90; 310,000 compounds, 0.32% hits; inhibition, % at 9.4 µM; S. cerevisiae expressing PfHsp90, BacTiter-Glo ATP, 48 h; yeast lacking PDR1 and PDR3 efflux regulators; AID 504621;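 active means every replicate shows inhibition above about 80%, whatever the replicate mean, limit read from the data; inconclusive means mean inhibition reaches the set limit but some replicate falls short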
SKKanGAS inh – inhibitors of SKKanGAS S. pyogenes growth in kanamycin (SK-promoter or general growth effect); AID 1662; inhibition, % at 7.5 µM; 300,000 compounds, 1.3% hits; BacTiter-Glo, 6 h;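 active means mean replicate score, as percent of positive control median, at least 50; inconclusive means mean below 50 but one replicate at or above 50; inactive means mean and every replicate below 50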;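 further: strain carries kanamycin resistance gene driven by streptokinase promoter and grows in 40 µg/ml kanamycin; loss of luminescence reflects streptokinase promoter inhibition or plain growth inhibition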
tim10-1 inh – growth inhibitors of tim10-1 mutant yeast. AID 463190. inhibition, % at 20 µM. 330,000 compounds, 2.2% hits. S. cerevisiae tim10-1 ts strain growth, BacTiter-Glo, 24 h;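 active means inhibition of at least 40%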;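 further: mutant grown at 25 °C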
TIM10 inh – TIM10 yeast growth inhibition. S. cerevisiae TIM10 strain growth, BacTiter-Glo luminescence, 24 h. inhibition, % at 10 µM. 330,000 compounds, 1.4% hits;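 active means inhibition of 40% or more at the single tested concentration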;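 further: wild-type TIM10 isogenic control strain grown at permissive 25 °C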
tim23-1 inh – tim23-1 yeast growth inhibition; S. cerevisiae tim23-1 growth, BacTiter-Glo luminescence, 24 h; inhibition, % at 20 µM; 330,000 compounds, 1.3% hits; AID 463212;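 active means growth inhibition of the mutant yeast at or above 50%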;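 further: temperature-sensitive mutant grown at 25 °C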
NLRP3 yeast inh – blocks the NALP3 inflammasome reconstituted in yeast; Yeast reconstituted NLRP3/ASC/caspase-1, beta-gal luminescence, 24 h; inhibition, % at 10 µM; 330,000 compounds, 0.39% hits; AID 2825;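 active means inhibition of 50% or more; inactive means inhibition below 50%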
A number is an active result; n = inactive; u = inconclusive; x = not tested or not shown. An excerpt weighted towards active compounds, which were near 4.5% of everything screened.

SMILES	PfHsp90 set2	SKKanGAS inh	tim10-1 inh	TIM10 inh	tim23-1 inh	NLRP3 yeast inh
CCOc1ccc(NC(=O)CN(C)C(=O)CCCc2c[nH]c3ccccc23)cc1OCC	n	n	n	n	n	n
CN1C[C@@H]2[C@@H]3C(=O)N(C)C(=O)[C@@H]3[C@](C)(C1=O)N2C(=O)c1ccc(Br)cc1	n	x	x	x	x	x
C/C(=N\NC(=O)COc1ccccc1-c1ccccc1)c1ccc(O)cc1O	n	86	n	n	n	n
CC(C)NC(=S)N(C)C1(c2ccccc2Cl)CCCCC1=O (stereo not given)	n	n	n	n	n	n
CCC(C)NC(=O)C1CCN(S(=O)(=O)c2cccc3nonc23)CC1 (stereo not given)	n	n	n	n	n	n
CCOC(=O)N1CCN(C(=O)c2ccc3c(c2)NC(=O)/C(=C\c2ccc(OC)c(OC)c2)S3)CC1	n	101	n	n	n	n
COC(=O)c1ccc(Nc2cc(C)nc(-c3ccccc3O)n2)cc1	n	n	n	n	n	n
COc1ccc(S(=O)(=O)n2nc(C)c(S(=O)(=O)N3CCOCC3)c2C)cc1OC	x	n	x	x	x	x
O=[N+]([O-])c1cccnc1Sc1ccccc1Cl	n	n	n	n	n	n
Cc1ccc(C(=O)O/N=C2\CCCc3ccccc32)cc1	x	n	n	n	n	n
NC(=O)CSc1nnnn1-c1cccc(Cl)c1	n	n	n	n	n	n
Cc1cc(C)c(CN2CCN(CCCn3cnc(C(=O)Nc4ccc(C)c(C)c4)n3)CC2)c(C)c1	n	x	x	x	x	x
CCn1nc(NC(C)=O)c2cc3cccc(C)c3nc21	n	n	n	n	n	n
CC1CCCC(NC(=S)Nc2ccc(SC(F)F)cc2)C1C (stereo not given)	n	108.2	n	n	n	n
Cc1ccccc1NC(=O)CSc1nnc(C)c2ccccc12	n	n	n	n	n	n
Oc1[nH]c2ccc(Br)cc2c1N=NC(=S)Nc1ccc(F)cc1	n	109	n	n	n	n
COc1ccc(Cc2[nH]n3c(=O)c(Cl)c(C)nc3c2-c2ccccc2)cc1	n	122	n	n	n	n
O=C(COc1ccccc1-c1ccccc1)N/N=C/c1ccc2ccccc2c1	n	88	x	x	x	x
O=C(Nc1ccccc1Cl)NN1CCCCCC1	n	x	x	x	x	x
CCOc1ccc(NC(=O)CN(C)C(=O)C2CC(=O)N(c3ccc4c(c3)OCCO4)C2)cc1OCC (stereo not given)	n	52	n	n	n	n
COC(=O)CCC(=O)N1CN2CN(C(=O)CCC(=O)OC)CC([N+](=O)[O-])(C2)C1	n	n	n	n	n	n
O=C(Nc1ccccc1N1CCCCC1)c1ccc(-c2cc(Cl)ccc2Cl)o1	n	n	n	n	n	n
CC1CC(C)CN(Cc2nc(N)nc(Nc3ccc4ccccc4c3)n2)C1 (stereo not given)	n	51.8	n	n	n	n
N#C/C(=C(/O)c1ccco1)c1nc2ccccc2s1	n	n	n	n	n	n
COc1ccc(NC(=O)c2ccc(N3CCCC3=O)cc2)cc1Cl	n	x	n	n	n	n
SMILES	PfHsp90 set2	SKKanGAS inh	tim10-1 inh	TIM10 inh	tim23-1 inh	NLRP3 yeast inh
CCOC(=O)/C(=C/c1ccc(N2CCC(c3ccccc3)=N2)cc1)C(C)=O	106.3	n	x	x	x	x
Cc1ccc(C(=O)CC(=O)c2ccc(C)cc2O)cc1	n	62	x	x	x	x
COc1ccc(C(Nc2cc(C)ccn2)c2ccc3ccc(C)nc3c2O)cc1 (stereo not given)	n	61	n	n	n	n
COc1cccc(NC(=O)CN(C)C(=O)c2cc(-c3ccccc3)nn2-c2ccccc2)c1	n	x	n	n	n	n
COC(=O)/C(=C1/Oc2ccc(C(C)(C)C)cc2S1)C(F)(F)F	n	n	n	n	n	n
CCN1/C(=C/c2ccc3cc(C)ccc3[n+]2CC)Sc2cc(C)ccc21	93.7	x	x	x	x	x
CN1C(=O)[C@H]2[C@@H](/C=C/c3ccccc3)N3C(=O)CN(CCO)C(=O)[C@@]3(C)[C@H]2C1=O	n	n	n	n	n	n
COCCN(C(=O)c1snc(C(N)=O)c1N)C(C(=O)NC1CCCCC1)c1ccc(N(C)C)cc1 (stereo not given)	n	n	n	n	n	n
O=C(/C=C/c1ccccc1)NC(=S)NNC(=O)c1cnccn1	108.6	63.8	n	n	n	n
CCOC(=O)c1sc(NC(=O)c2cc(-c3ccccc3C)nc3ccccc23)c(C#N)c1C	n	51	n	n	n	n
O=C(CSc1nc(-c2ccc(F)cc2)nc2ccc(F)cc12)Nc1cccc(C(=O)O)c1	n	68	n	n	n	n
Cc1ccc(C(=O)CC(=O)c2cc(Cl)ccc2O)cc1	n	126	n	n	n	n
CCOc1cc(/C=C2/C(=O)ON=C2C)ccc1OCc1ccccc1	x	n	n	n	n	n
C/C(=C\C(=O)OCCCCCCCCC(=O)O)C[C@@H]1OC[C@H](C[C@@H]2O[C@H]2[C@@H](C)[C@H](C)O)[C@@H](O)[C@H]1O	n	103.5	n	n	n	n
CCCn1c(=O)c(C(=O)NCc2ccccc2)c(O)c2ccccc21	n	n	n	n	n	n
Cc1ccc2nsnc2c1NS(=O)(=O)c1c(C)ccc2nsnc12	n	n	n	n	n	n
CN1CCC(N(C)C(=O)c2ccc(Cl)c(S(=O)(=O)Nc3cc(Cl)ccc3Cl)c2)CC1	n	x	n	n	n	n
CN(C)c1ccc(O)c2c1CC1CC3[C@@H](N(C)C)C(=O)C(C(N)=O)=C(O)[C@]3(O)C(=O)C1=C2O (stereo not given in full)	n	105.6	n	n	n	n
CCOc1ccc(-c2csc(/C(C#N)=C\c3ccc(O)c([N+](=O)[O-])c3)n2)cc1	n	101	n	n	n	n
CCC1CN(C(=O)N2CCC(C(=O)NCCc3ccccc3)CC2)c2ccccc2O1 (stereo not given)	n	n	n	n	n	n
c1ccc(-c2nc(N3CCN(c4ccccc4)CC3)nc(-n3ccnc3)n2)cc1	x	60	n	n	n	n
COCCN(C(=O)c1ccc(-c2ccc([N+](=O)[O-])cc2)o1)c1c(N)n(CC(C)C)c(=O)[nH]c1=O	n	x	n	n	n	n
COc1ccc2nc(NNC(=O)c3cc(=O)c4ccccc4o3)sc2c1	n	49.8	n	n	n	n
CC1(C)CC[C@]2(C(=O)O)CC[C@]3(C)C(=CCC4[C@@]5(C)CC[C@H](O)C(C)(C)C5CC[C@]43C)C2C1 (stereo not given in full)	n	105	x	x	x	x
COCCCNC(=S)Nc1cccc(SC)c1	n	n	n	n	n	n
NC(=O)C1CCCN(C(=O)CNC(=O)C23CC4CC(CC(C4)C2)C3)C1 (stereo not given)	n	x	n	n	n	n
O=C1C=CC(=O)N1c1ccc(O)cc1	109	n	n	n	n	n
CCOC(=O)c1c(NC(=O)c2cccs2)sc2c1CCN(C(=O)OCC)C2	n	54.5	n	n	n	n
